According to PubChem BioAssay (Tox21):
Several values for one entry are separate records, joined by “and”; a condition that tells them apart may be missing. Equal values may be shown once. Results filed as inconclusive are left out. Entries that show only a call come without a potency. Where a structure was tested more than once in an assay, its records may differ in their call. Activity calls are given as the source filed them. The call rests on the fitted dose curve; in most records, active means well fitted activation curve with a large enough effect in the repeat runs; inconclusive means weak or mixed curves; inactive means flat fitted curve, though single readings scatter.
Potency means the concentration at half of the fitted maximal effect.

Assay: A CellTox Green Cytotoxicity Assay to monitor cytotoxicity in HepG2 cells - 24 hour (AID 1224878); further: nearly all actives have a fitted effect of over 45% in size
Details: CellTox Green fluorescence; series mostly up to 76.8 µM
Text: National Center for Advancing Translational Sciences [NCATS]
NIH Chemical Genomics Center [NCGC]
U.S. Environmental Protection Agency [EPA]
National Institutes of Environmental Health Sciences [NIEHS]
National Toxicology Program [NTP]
Cell-based models are critical for drug discovery. Determining the natural cytotoxic effects resulting from test compounds is an essential research activity. A CellTox Green Cytotoxicity Assay to monitor cytotoxicity in real time of continues cell culture during 40 hours of the compound treatment was used to screen Tox21 10K library compounds in HepG2 cells. CellTox Green Cytotoxicity Assay is a nonlytic, homogeneous, biofluorescent method to measure cytotoxicity in cell culture after experimental manipulation. The assay system uses a proprietary asymmetric cyanine dye that is excluded from viable cells but preferentially stains the dead cell's DNA. […] Viable cells produce no appreciable increases in fluorescence. Therefore, the fluorescence signal produced by the binding interaction with dead cell DNA is proportional to cytotoxicity.
The mixture of HepG2 cell suspension and reagents were dispensed at 600cells/6 ul/well in 1536-well tissue culture treated black solid bottom plates using a Multidrop dispenser. After the assay plates were incubated at a 37 C/5% CO2 incubator for 5 hours, 23 nL of compounds dissolved in DMSO, positive and negative controls was transferred to the assay plate by a pintool work station. The plates were incubated at 37 C for 40 hours. The fluorescence intensity were measured at 0h, 8h, 16h, 24h, 32h and 40h time points using ViewLux plate reader during compound treatment.
With COc1ccc(COC(C)=O)cc1 the Potency was “inactive”.
For CC[C@]1(O)C[C@@H]2CN(CCc3c([nH]c4ccccc34)[C@@](C(=O)OC)(c3cc4c(cc3OC)N(C)[C@H]3[C@@](O)(C(=O)OC)[C@H](OC(C)=O)[C@]5(CC)C=CCN6CC[C@]43[C@@H]65)C2)C1, the Potency was “inactive”.
For CC(C)(C)c1ccc(O)c(C(C)(C)C)c1, the Potency was 48.8 µM (active) and 43.6 µM (active).
With C1COC(NC(C2CC2)C2CC2)=N1 the Potency was “inactive”.
In the case of CCN(CC)C(=S)SSC(=S)N(CC)CC, the Potency is reported as 158 nM (active) and 95.2 nM (active).
In the case of CC1COC(=O)O1 (stereo not given), the Potency is reported as “inactive and 43.6 µM (active)”.
With NCCO the Potency was “inactive”.
In the case of CCCCC/C=C/CC1CC(=O)OC1=O (stereo not given), the Potency is reported as “inactive”.
In the case of COc1ccc(CCN2CCC(Nc3nc4ccccc4n3Cc3ccc(F)cc3)CC2)cc1, the Potency is reported as 19.9 µM (active) and 9.52 µM (active).
In the case of CN1C(=O)c2ccc([N+](=O)[O-])cc2C1=O, the Potency is reported as “inactive”.
In the case of c1ccc2n[nH]nc2c1, the Potency is reported as “inactive”.
With CCC(=O)/C=C/C1C(C)=CCCC1(C)C (stereo not given) the Potency was “inactive”.
For Cc1scc2c1N(C(=O)CN1CCN(C)CC1)c1ccccc1NC2=O, the Potency was “inactive”.
In the case of CC(=O)C1=C(C)[C@@H]2C[C@@]3(C1)[C@H](C)CC[C@H]3C2(C)C, the Potency is reported as “inactive”.
In the case of Oc1c(Cl)cc(Cl)cc1Sc1cc(Cl)cc(Cl)c1O, the Potency is reported as 39.5 µM (active) and 43.6 µM (active) and inactive.
In the case of CC[C@H]1CN2CCc3cc(OC)c(OC)cc3[C@@H]2C[C@@H]1C[C@H]1NCCc2cc(OC)c(OC)cc21, the Potency is reported as 49.2 µM (active) and 26.8 µM (active).
In the case of Cc1ccc(-c2cc(C(F)(F)F)nn2-c2ccc(S(N)(=O)=O)cc2)cc1, the Potency is reported as 19.4 µM (active) and 49 µM (active).
For CCOc1ccc2c(c1)C(C)=CC(C)(C)N2, the Potency was “inactive”.
For c1cc(C(c2ccc(OCC3CO3)cc2)C(c2ccc(OCC3CO3)cc2)c2ccc(OCC3CO3)cc2)ccc1OCC1CO1 (stereo not given), the Potency was “inactive”.
With Cc1cc(Cc2cc(C)cc(C(C)(C)C)c2O)c(O)c(C(C)(C)C)c1 the Potency was 43.9 µM (active) and 43.6 µM (active).
In the case of CC(C)(C)c1ccccc1, the Potency is reported as “inactive”.
For Cc1ccnc2c1NC(=O)c1cccnc1N2C1CC1, the Potency was “inactive”.
For NC(=Nc1ccccc1)Nc1ccccc1, the Potency was “inactive”.
With CC(C)(O)CCC(C)(C)O the Potency was “inactive”.
In the case of CCn1cc(C(=O)O)c(=O)c2cc(F)c(N3CCNC(C)C3)c(F)c21 (stereo not given), the Potency is reported as “inactive”.
With Nc1cc(Cl)c(-c2cc(Cl)c(N)cc2Cl)cc1Cl the Potency was “inactive and 54.9 µM (active)”.
With C=CC(=O)OCCCCCCCC the Potency was “inactive”.
With CN(C)c1ccc(C(=C2C=CC(=[N+](C)C)C=C2)c2ccccc2)cc1 the Potency was 6.74 µM (active) [middle of 4 runs].
In the case of Cc1cccc2n[nH]nc12, the Potency is reported as “inactive and 38.9 µM (active)”.
For O=C1CC2(CCCC2)CC(=O)N1CCCCN1CCN(c2ncccn2)CC1, the Potency was “inactive”.
In the case of C=CC(=O)OCCCCCCOC(=O)C=C, the Potency is reported as “inactive”.
In the case of CCn1c2ccccc2c2cc(N)ccc21, the Potency is reported as “inactive”.
In the case of OCCN1CCNCC1, the Potency is reported as “inactive”.
For CC(C)(C)NC(=O)[C@@H]1CN(Cc2cccnc2)CCN1C[C@@H](O)C[C@@H](Cc1ccccc1)C(=O)N[C@H]1c2ccccc2C[C@H]1O, the Potency was “inactive”.
For O, the Potency was “inactive”.
For COC(c1ccccc1)(c1ccccc1)[C@H](Oc1nc(C)cc(C)n1)C(=O)O, the Potency was “inactive”.
In the case of CC(=O)CC(=O)Nc1ccc2[nH]c(=O)[nH]c2c1, the Potency is reported as “inactive”.
For O=Cc1ccc(Cl)cc1, the Potency was “inactive”.
For Nc1nc(=S)c2[nH]cnc2[nH]1, the Potency was “inactive”.
With Nc1cc(S(=O)(=O)O)cc2cc(S(=O)(=O)O)cc(O)c12 the Potency was “inactive”.
